Assay results published in PubChem BioAssay (NCI).
About 83,000 compounds went through this panel and 20% of them were active in at least one assay; those are over-represented in the sample as a whole.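 Step 1: grow cells in 96-well plates. Step 2: add test compound at a single concentration. Step 3: incubate 48 h. Step 4: record percent growth.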 A number with no mark means an inactive call. Active and inactive are the calls of the source. Rule for the calls: active = growth percent below 10; inactive = the rest.

Columns and labels:
Test in all cases: NCI-60 one-dose screen, 48 h (100 = growth as untreated, 0 = no growth, -100 = all killed)
Conditions in all cases: 10 µM unless noted
[1] = system: NCI-H23 lung
[2] = system: NCI-H226 lung
[3] = system: NCI-H322M lung
[4] = system: HOP-62 NSCLC
[5] = system: NCI-H460 lung
[6] = system: HOP-92 NSCLC
[7] = system: NCI-H522 lung
[8] = system: A549/ATCC NSCLC
[9] = system: 786-0 renal
[10] = system: COLO 205 colon
[11] = system: DU-145 prostate
[12] = system: K-562 leukemia
[13] = system: MALME-3M melanoma
[14] = system: MDA-MB-231 breast
[15] = system: RXF 393 renal
[16] = system: SF-268 CNS
[17] = system: SF-295 CNS
[18] = system: SF-539 CNS
[19] = system: UACC-257 melanoma
[20] = system: M14 melanoma

Compound: CN(CCCCN(C)CCOS(C)(=O)=O)CCOS(C)(=O)=O
- growth [1]: 84%
- growth [2]: 75%
- growth [3]: 105%
- growth [4]: 84.7%
- growth [5]: 35.2%
- growth [6]: 86.3%
- growth [7]: 81.3%
- growth [8]: 78.9%
- growth [9]: 100%
- growth [10]: 74.2%
- growth [11]: 96.7%
- growth [12]: 93.3%
- growth [13]: 86.9%
- growth [14]: 79.7%
- growth [15]: 90.1%
- growth [16]: 66.4%
- growth [17]: 109%
- growth [18]: 47.2%
- growth [19]: 82.3%
- growth [20]: 76.4%

Compound: CCOC(=O)[C@@H](C)C[C@H](Cc1ccccc1)NC(=O)c1nc([C@@H](C[C@H](C(C)C)N(C)C(=O)[C@@H](NC(=O)[C@H]2CCCCN2C)C(C)C)OC(C)=O)sc1CCOCc1ccccc1
- growth [1]: 14.7%
- growth [2]: -80.6% (active)
- growth [3]: 11.9%
- growth [4]: -42.7% (active)
- growth [5]: -54.8% (active)
- growth [6]: -16.5% (active)
- growth [7]: -49.2% (active)
- growth [8]: -31.1% (active)
- growth [9]: -38.6% (active)
- growth [10]: -70.9% (active)
- growth [11]: -27.3% (active)
- growth [12]: -31.4% (active)
- growth [13]: -77.4% (active)
- growth [14]: -49.8% (active)
- growth [15]: -14.2% (active)
- growth [16]: -38% (active)
- growth [17]: -33.6% (active)
- growth [18]: -69.2% (active)
- growth [19]: -7.85% (active)
- growth [20]: -57.1% (active)

Compound: Clc1ccc(CO/N=C(\Cn2ccnc2)c2ccc(Cl)cc2Cl)c(Cl)c1
- growth [1]: -16.5% (active)
- growth [2]: -8.01% (active)
- growth [3]: 21.6%
- growth [4]: 107%
- growth [5]: -32.5% (active)
- growth [6]: -31.9% (active)
- growth [7]: -45.2% (active)
- growth [8]: 7.85% (active)
- growth [9]: -45.3% (active)
- growth [10]: 105%
- growth [11]: 21%
- growth [12]: 1.68% (active)
- growth [13]: -50.8% (active)
- growth [14]: -11.5% (active)
- growth [15]: -59.8% (active)
- growth [16]: 11.6%
- growth [17]: -13.3% (active)
- growth [18]: -55.1% (active)
- growth [19]: 6.73% (active)
- growth [20]: -17.4% (active)

Compound: C/C(CC(C)(C)N1CC1)=N\NC(=O)Nc1cccc2ccccc12
- growth [1]: 68%
- growth [2]: 56.4%
- growth [3]: 81.2%
- growth [4]: 62.5%
- growth [5]: 42.9%
- growth [6]: 24.2%
- growth [7]: 48.7%
- growth [8]: 63%
- growth [9]: 70.4%
- growth [10]: 52.3%
- growth [11]: 68.2%
- growth [12]: 78.2%
- growth [13]: 74.5%
- growth [14]: 58.3%
- growth [15]: 39.2%
- growth [16]: 52.9%
- growth [17]: 67%
- growth [18]: 70.3%
- growth [19]: 86.4%
- growth [20]: 72.8%

Compound: Cn1cc(C2=C(c3cn(C4CCN(Cc5ccccn5)CC4)c4ccccc34)C(=O)NC2=O)c2ccccc21
- growth [1]: 53.6%
- growth [2]: 93.5%
- growth [3]: 37.2%
- growth [4]: 68%
- growth [5]: 74.9%
- growth [6]: 69.8%
- growth [7]: 48.8%
- growth [8]: 50.8%
- growth [9]: 79.7%
- growth [10]: 6.03% (active)
- growth [11]: 70%
- growth [12]: 91.3%
- growth [13]: -3.24% (active)
- growth [14]: 79.8%
- growth [15]: 90.9%
- growth [16]: 82.8%
- growth [17]: 97.1%
- growth [18]: 89.6%
- growth [19]: -0.885% (active)
- growth [20]: 16.5%

Compound: CCCCCCCCCCCCNC(c1ccccc1)C(O)c1ccccc1 (stereo not given)
- growth [1]: 78.7%
- growth [2]: 103%
- growth [3]: 88.2%
- growth [4]: 90.3%
- growth [5]: 93.4%
- growth [6]: 80.7%
- growth [7]: 69.1%
- growth [8]: 84.7%
- growth [9]: 79.3%
- growth [10]: -30.7% (active)
- growth [11]: 83.5%
- growth [12]: 24.1%
- growth [13]: 68.3%
- growth [14]: 39.9%
- growth [15]: 59%
- growth [16]: 79%
- growth [17]: 107%
- growth [18]: 87.9%
- growth [19]: 99.9%
- growth [20]: 93.3%

Compound: Cc1ccc(N2COOC3(OOC2)C2CC4CC(C2)CC3C4)cc1
- growth [1]: 89.5%
- growth [2]: 108%
- growth [3]: 98.7%
- growth [4]: 93.1%
- growth [5]: 103%
- growth [6]: 95.5%
- growth [7]: 92.5%
- growth [8]: 98.7%
- growth [9]: 96.1%
- growth [10]: 110%
- growth [11]: 109%
- growth [12]: 72.6%
- growth [13]: 110%
- growth [14]: 112%
- growth [15]: 115%
- growth [16]: 97.9%
- growth [17]: 95.5%
- growth [18]: 96.5%
- growth [19]: 95.3%
- growth [20]: 97.8%
